The panel holds about 83,000 compounds, 20% with a hit somewhere; the sample as a whole holds those more often.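 Step 1: grow cells in 96-well plates. Step 2: add test compound at a single concentration. Step 3: incubate 48 h. Step 4: record percent growth.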 Values without a mark were called inactive. Activity calls are given as the source filed them. Rule for the calls: active = growth percent below 10; inactive = the rest.
Tests used:
Test in all cases: NCI-60 one-dose screen, 48 h (100 = growth as untreated, 0 = no growth, -100 = all killed)
Settings in all cases: 10 µM unless noted
SN12C renal = test system: SN12C renal
UO-31 renal = test system: UO-31 renal
TK-10 renal = test system: TK-10 renal
ACHN renal = test system: ACHN renal
CAKI-1 renal = test system: CAKI-1 renal
A498 renal = test system: A498 renal
CCRF-CEM leukemia = test system: CCRF-CEM leukemia
MOLT-4 leukemia = test system: MOLT-4 leukemia
SR leukemia = test system: SR leukemia
RPMI-8226 leukemia = test system: RPMI-8226 leukemia
OVCAR-8 ovarian = test system: OVCAR-8 ovarian
OVCAR-5 ovarian = test system: OVCAR-5 ovarian
OVCAR-4 ovarian = test system: OVCAR-4 ovarian
SK-OV-3 ovarian = test system: SK-OV-3 ovarian
OVCAR-3 ovarian = test system: OVCAR-3 ovarian
HS 578T breast = test system: HS 578T breast
NCI/ADR-RES ovarian = test system: NCI/ADR-RES ovarian
IGROV1 ovarian = test system: IGROV1 ovarian

SMILES	growth (SN12C renal)	growth (UO-31 renal)	growth (TK-10 renal)	growth (ACHN renal)	growth (CAKI-1 renal)	growth (A498 renal)	growth (CCRF-CEM leukemia)	growth (MOLT-4 leukemia)	growth (SR leukemia)	growth (RPMI-8226 leukemia)	growth (OVCAR-8 ovarian)	growth (OVCAR-5 ovarian)	growth (OVCAR-4 ovarian)	growth (SK-OV-3 ovarian)	growth (OVCAR-3 ovarian)	growth (HS 578T breast)	growth (NCI/ADR-RES ovarian)	growth (IGROV1 ovarian)
O=C1C[C@H](N2C(=O)c3ccccc3S2(=O)=O)C2CO[C@@H]1O2	91.8%	63.7%	92.4%	78.2%	-80.1% (active)	93.9%	4.58% (active)	79%	10.3%	91.1%	93.7%	97.5%	84.3%	98.5%	86.9%	102%	98.3%	–
Cc1ccc(S(=O)(=O)n2cc(-c3csc(-c4cn(C)c5ncccc45)n3)c3ccccc32)cc1	77.6%	57.3%	91.3%	53%	48.1%	52.2%	37.4%	49.3%	2.53% (active)	71.1%	80.5%	81.9%	71.5%	70.2%	30.3%	85.8%	43.3%	56.3%
COc1ccc(/C=C2\N=C3SC=C(N)N3C2=O)cc1	20.4%	-4.09% (active)	19.5%	33%	-33% (active)	–	-40.2% (active)	-15.9% (active)	-21.3% (active)	-28.8% (active)	35.7%	59.9%	21.5%	45.6%	24.2%	50.4%	42.3%	9.81% (active)
Cc1cc(OCc2ccc(C(F)(F)F)cc2)c2c(c1)C(=O)C=C(NCCN1CCCC1)C2=O	79.4%	53.8%	82.7%	72.5%	53.1%	–	13%	16.4%	-11.6% (active)	29.9%	72.3%	87.9%	68%	103%	83.9%	85%	81.1%	74.8%
Cn1cc(-c2nc(-c3c[nH]c4ccccc34)cs2)c2cccnc21	52.7%	43.8%	44%	56.8%	29.7%	-0.249% (active)	7.02% (active)	19.9%	23%	14.4%	37.9%	54.4%	45.5%	38.7%	7.04% (active)	38.6%	20.4%	44.5%
Cc1sc2nc3[nH]/c(=C\c4ccc(Cl)cc4)c(=O)n3c(=O)c2c1C	98.1%	103%	102%	101%	105%	99.5%	90.2%	94.1%	86.6%	97.1%	103%	81.7%	105%	105%	107%	111%	107%	107%
O=c1c2cccc3c(Nc4c(F)cccc4F)ccc(c32)c2nc3ccccc3n12	93.8%	50.6%	–	88%	62%	109%	–	74.1%	21.5%	75.4%	92.9%	99.5%	82.9%	89.1%	91.5%	110%	95.4%	53.4%
Cn1cc(-c2csc(-c3cn(C)c4ncccc34)n2)c2ccccc21	56.4%	51.2%	50.3%	57.4%	35.1%	-0.625% (active)	10.1%	14.6%	9.51% (active)	22.4%	30.2%	64.6%	71.6%	36.6%	-4.76% (active)	46%	22.8%	–
CSc1nc(NCCCNc2ccnc3cc(Cl)ccc23)cc(-c2ccccc2)n1	79.5%	42.3%	75.7%	92.2%	54.1%	40.2%	47%	–	–	7.4% (active)	81.7%	95%	66.6%	82.3%	72.3%	65%	67.5%	67%
CCN(CC)CCC(=O)Nc1ccc(Cn2nnc3c2C(=O)c2nnn(Cc4ccc(NC(=O)CCN(CC)CC)cc4)c2C3=O)cc1	-50.1% (active)	99.9%	122%	87.6%	85.9%	–	-13% (active)	-28.9% (active)	-18.9% (active)	-16.6% (active)	-35.6% (active)	-19.1% (active)	-72.7% (active)	-8.54% (active)	-16.2% (active)	14.2%	99.3%	-55.6% (active)
CC1=C(NCCN2CCCC2)C(=O)c2c(OCc3ccc(F)c(Cl)c3)cccc2C1=O	71.2%	42.8%	69.1%	83.8%	50.2%	–	40.6%	44.3%	-14.3% (active)	50.4%	74.8%	72.7%	70.5%	93.7%	84%	79.7%	75.2%	67.6%
CC/C(=C(\c1ccc(O)cc1)c1ccc(OCCN(C)CCN(C)C(=O)CCCCC(=O)c2c(C)[nH]c(/C=C3\N=C(c4ccc[nH]4)C=C3OC)c2C)cc1)c1ccccc1	82.9%	55.8%	119%	92.5%	78.5%	66.5%	45.6%	56%	9.77% (active)	–	85.4%	108%	77.7%	123%	89.4%	97.8%	97.4%	89.5%
NC1=CSC2=N/C(=C\c3ccc(Cl)cc3)C(=O)N12	76.8%	58.2%	72.8%	88.3%	38.8%	65.6%	-13.5% (active)	8.12% (active)	-2.29% (active)	39.9%	72.3%	105%	84.1%	89.3%	71.6%	101%	76.1%	79.2%
O=C1Nc2ccccc2C12CC(c1ccccc1)=NN2 (stereo unspecified)	68.6%	57.6%	–	59.3%	22.8%	63.7%	49.2%	38.7%	-7.86% (active)	47.3%	70.5%	83.8%	77.2%	59.4%	39.6%	87.9%	41.5%	43%
COc1ccc2nc3cc(Cl)ccc3c(N3CCN(c4ccnc(N5CCOCC5)n4)CC3)c2c1	32.3%	57.2%	63.7%	27.4%	59.7%	60.6%	-18.4% (active)	–	–	11.3%	59.2%	83.8%	55.6%	85.5%	4.76% (active)	99.2%	73.2%	77.8%
CCC(C)[C@@H]1NC(=O)[C@@H]2CCCN2C(=O)[C@H](Cc2ccccc2)NC(=O)[C@@H]2CCCN2C(=O)[C@H](Cc2ccccc2)NC(=O)[C@@H]2CCCN2C(=O)[C@H](Cc2ccccc2)NC1=O (stereo partly specified)	102%	105%	104%	103%	94.1%	108%	92.7%	89.7%	83.7%	85.7%	113%	105%	106%	103%	126%	106%	112%	120%
O=C(CN1CCOCC1)Nc1ccc(Cn2nnc3c2C(=O)c2nnn(Cc4ccc(NC(=O)CN5CCOCC5)cc4)c2C3=O)cc1	-32.1% (active)	–	79.7%	58.7%	72.9%	-39.8% (active)	-21.4% (active)	-41.8% (active)	-21.3% (active)	-18.9% (active)	-58.3% (active)	-21.9% (active)	-93.4% (active)	0.088% (active)	-19% (active)	11.6%	103%	–
CCCCCCCCCCCCCCCCNCCC[C@@H](C)[C@H]1CC[C@H]2[C@@H]3[C@H](OCCCN)C[C@@H]4C[C@H](OCCCN)CC[C@]4(C)[C@H]3C[C@H](OCCCN)[C@]12C	-82.9% (active)	-52.5% (active)	-60.3% (active)	-26.5% (active)	-70.8% (active)	-5.88% (active)	-45.5% (active)	-33.7% (active)	2.63% (active)	-15.4% (active)	-48.9% (active)	-3.67% (active)	-37.1% (active)	-45.7% (active)	-10.5% (active)	-34% (active)	-60.6% (active)	-41.8% (active)
CCCCCN(CCCCC)CCC[C@@H](C)[C@H]1CC[C@H]2[C@@H]3[C@H](OCCCN)C[C@@H]4C[C@H](OCCCN)CC[C@]4(C)[C@H]3C[C@H](OCCCN)[C@]12C	54.3%	65.2%	–	54.7%	75.8%	92.8%	15.3%	41.1%	19.2%	-17.7% (active)	55.3%	66.2%	85.2%	93.2%	107%	66.9%	76%	29.6%
CC1=C(NCCN2CCCC2)C(=O)c2c(OCc3cccc(Cl)c3)cccc2C1=O	75.2%	52.7%	74.1%	89.1%	53.7%	47.4%	54.9%	51.5%	14.1%	60.9%	79.7%	79.9%	73.1%	95.2%	85%	72.4%	78.7%	71.8%
CCCCNc1ccc2c3c1cccc3c(=O)n1c3ccccc3nc21	90.9%	58.6%	70.2%	81.8%	43.2%	96.1%	–	69.4%	15.6%	–	106%	110%	85.8%	96.4%	95.3%	93.1%	91.3%	–
COc1ccccc1-c1ccc2c(N)c(C(=O)c3ccc4c(c3)OCO4)sc2n1	64.2%	78.5%	73.8%	88.6%	70.2%	60.1%	60.2%	36.6%	9.21% (active)	62.2%	73.8%	87.7%	95.7%	78.3%	69.8%	87.6%	38.7%	78.1%
O=C1CC(c2nc3ccccc3[nH]2)CN1C1CCCCC1 (stereo unspecified)	108%	78.4%	99.6%	106%	94.2%	79.7%	111%	102%	97.4%	106%	95.2%	108%	102%	101%	110%	102%	94.2%	108%
O=C(CCCCN1CCOCC1)Nc1ccc(Cn2nnc3c2C(=O)c2nnn(Cc4ccc(NC(=O)CCCCN5CCOCC5)cc4)c2C3=O)cc1	-46.6% (active)	10.5%	13.6%	-4.59% (active)	7.17% (active)	-91.1% (active)	–	-37.3% (active)	-22.2% (active)	-18% (active)	-36.2% (active)	-23% (active)	-73.9% (active)	-68.2% (active)	-58.2% (active)	12.5%	11%	-68.3% (active)

— PubChem BioAssay (NCI)
